# An excerpt weighted towards active compounds, which were near 3.3% of everything screened.
# CendR NRP1 mod = NRP-1/CendR interaction modulation; O14786; FAM-RPARPAR peptide binding to NRP-1, fluorescence polarization; inhibition, % at 25 µM; 0.85% of 360,000 active; AID 602438;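 active = inhibition or corrected inhibition above about 18%, plus a signal ratio from 0.5 to 1.5, limit read from the data, passing the limit was not always enough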
# Fh CTSL1 inh = counter-screen for PFM18AAP inhibitors: inhibitors of F. hepatica cathepsin L1; inhibition, % at 5.96 µM; 0.49% of 300,000 active; recombinant F. hepatica cathepsin L1, Z-Leu-Arg-MCA fluorescence;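 active = inhibition above the mean of all tested compounds plus 3 SD, set per screening campaign, cut at about 17% in these data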;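 also: 0% = plate median of test compound wells and 100% = 1 µM Z-Phe-Ala-diazomethylketone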
# PHOSPHO1 inh = blocks human PHOSPHO1 phosphatase activity. Q8TCT1. 1.1% of 290,000 active. inhibition, % at 13.3 µM. recombinant PHOSPHO1, absorbance phosphatase assay; in the data active = inhibition above about 60%
# Target sequence (Q8TCT1 whole entry, looked up): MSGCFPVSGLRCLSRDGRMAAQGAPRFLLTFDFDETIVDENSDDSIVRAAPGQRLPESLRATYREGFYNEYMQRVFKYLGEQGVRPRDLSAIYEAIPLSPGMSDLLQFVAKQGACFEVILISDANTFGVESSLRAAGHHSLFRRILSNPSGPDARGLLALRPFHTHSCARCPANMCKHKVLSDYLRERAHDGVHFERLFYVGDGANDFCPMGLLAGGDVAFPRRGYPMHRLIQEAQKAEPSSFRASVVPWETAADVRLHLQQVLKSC
# Rpn11 block = blocks the human proteasome subunit Rpn11; AID 588493; human 26S proteasome, Ub4-pepOG fluorescence polarization; 20S core pre-blocked with epoxomicin; 0.59% of 360,000 active; inhibition, % at 20 µM; O00487;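 active = inhibition at 20 µM, scaled to each plate's controls, above about 33%, limit read from the data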
# Target sequence (O00487 whole entry, looked up): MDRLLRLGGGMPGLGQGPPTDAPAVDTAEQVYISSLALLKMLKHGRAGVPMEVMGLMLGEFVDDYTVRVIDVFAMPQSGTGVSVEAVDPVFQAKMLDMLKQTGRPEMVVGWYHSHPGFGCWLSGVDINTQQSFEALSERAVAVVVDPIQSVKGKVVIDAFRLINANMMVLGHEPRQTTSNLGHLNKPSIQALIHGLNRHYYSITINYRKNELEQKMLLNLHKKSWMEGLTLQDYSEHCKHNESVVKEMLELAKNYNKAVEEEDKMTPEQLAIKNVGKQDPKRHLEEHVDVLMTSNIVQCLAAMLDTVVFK
# HNF4A DNA FP = change in binding of human HNF4 alpha to DNA; AID 1224865; activity change, % at 10 µM; HNF4a-FITC DNA binding, fluorescence polarization, 1 h; 0.3% of 360,000 active; in the data active = activity change above about 30%, passing the limit was not always enough
# TPT1 inhibitor = blocks Candida albicans tRNA 2'-phosphotransferase; recombinant caTPT1, FP RNA substrate dephosphorylation; inhibition, % at 5 µM; 0.81% of 300,000 active;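 active = inhibition above the mean of all tested compounds plus 3 SD, set per screening campaign, cut at about 24% in these data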;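 also: plate controls were DMSO alone for no effect and ferristatin control at 100 nM for full effect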
# The depositor's hits bear a star; . = no result given.
SMILES,CendR NRP1 mod,Fh CTSL1 inh,PHOSPHO1 inh,Rpn11 block,HNF4A DNA FP,TPT1 inhibitor
Cc1nnc(NC(=O)c2sc3nc(-c4cccs4)cc(C(F)(F)F)c3c2N)s1,128,5,37,.,68,47*
CN(C)c1ccc(/C=N/NC(=O)c2nonc2N)cc1[N+](=O)[O-],25*,2,21,-3,4,-6
CC1(c2ccccc2)NC(=O)N(CC(=O)Nc2ccccc2N2CCCC2)C1=O (centres undefined),-1,18*,.,4,3,-1
COc1ccc(CN(C)S(=O)(=O)c2nnc(NC(=O)c3ccccc3Br)s2)cc1,-2,0,22,5,-2,-2
COc1ccccc1Nc1nc2c(s1)CCC2,2,-1,76*,17,6,6
COc1ccc(C=C2c3ccccc3C(=O)c3ccccc32)c(OC)c1,-5,-1,24,-1,2,-4
N#C/C(=C\c1ccccn1)c1nc2ccccc2s1,133,10,28,17,-37,23
COc1ccc(Nc2nc3c(C)cccc3cc2C#N)cc1,38*,9,-18,-1,-1,-3
O=C(/C=C/CCc1ccc2c(c1)OCO2)N1CCCCC1,23*,.,.,-2,4,.
COC(=O)COc1ccc(S(=O)(=O)N2CCN(c3ccc(OC)cc3)CC2)cc1,24*,-5,-8,-5,-1,-3
CC(O)CC(=O)OC[C@]12CC[C@H]3[C@@](C)(CC[C@H]4C(C)(C)CCC[C@]34C)[C@@H]1CC(C1=CC(=O)OC1O)O2 (some centres undefined),-146,.,.,13,-6,.
COc1ccc(NC(=O)Cn2nnc(-c3ccccc3NC(=O)C3CC3)n2)cc1,6,-2,-2,1,0,-4
COCc1n[nH]c(=S)n1-c1cccc2ccccc12,-2,-2,74*,0,-3,0
Cc1cccc(-n2ccc(=O)c(C(=O)Nc3ccc(S(=O)(=O)Nc4onc(C)c4C)cc3)n2)c1,36*,1,24,-1,3,-2
CCOC(=O)C1CCN(c2cc(=O)n(C3CCCCC3)c(=O)[nH]2)CC1,3,-3,6,-4,40*,-4
COc1ccc(NC(=O)[C@@H]2CC=C[C@@H]3CCN(C4CCCCC4)C(=O)[C@@H]32)cc1,4,0,.,4,-1,-1
O=C(Nc1cccc([N+](=O)[O-])c1)Nc1cnccn1,9,0,29,-1,2,1
CCOC(=O)C1(CC2CCCCO2)CCN(C(=O)Nc2ccccc2CC)CC1 (centres undefined),-6,7,48,-6,2,-1
COc1cc(S(=O)(=O)N2CCOCC2)ccc1NC(=O)CSc1nnc(N)s1,4,-1,65*,3,1,0
CCOC(=O)c1csc(NC(=O)C2=COCCO2)n1,-5,1,71*,-4,1,1
O=C(C[C@@H]1C/C=C\CC[C@H](Cc2ccc(F)cc2)C(=O)OC[C@@H]2CCCN2C1=O)NCCO,20*,.,.,-2,0,.
Cc1cc(C)c(NC(=O)c2cccc(NC(=O)c3ccco3)c2)c(C)c1,1,-6,19,5,0,1
CC(C(=O)N(C)C1CCS(=O)(=O)C1)N1C(=O)/C(=C/c2ccco2)SC1=S (centres undefined),-34,4,-22,19,8,-33
Cc1ccccc1-n1c(SCC(=O)c2c(N)n(C)c(=O)n(C)c2=O)nnc1-c1cccnc1,-4,-1,-2,0,-2,4
Cc1cccc(NC(=O)CNC(=O)c2ccc3nc[nH]c3c2)c1C,10,5,.,-10,-9,2
SMILES,CendR NRP1 mod,Fh CTSL1 inh,PHOSPHO1 inh,Rpn11 block,HNF4A DNA FP,TPT1 inhibitor
Cc1cc(/C=N/NC(N)=S)c(O)c(/C=N/NC(N)=S)c1,-15,19*,-91,-108,-109,-57
COc1ccc(N(CC(=O)Nc2c(C)n(C)n(-c3ccccc3)c2=O)S(=O)(=O)c2ccccc2)cc1OC,-2,5,-3,5,-3,-1
CCOc1ccc(NC(=O)C2CCCCN2S(=O)(=O)c2ccccc2)cc1 (centres undefined),4,-2,89*,-7,1,-1
COC(=O)c1ccccc1NC(=O)C(=O)NCc1ccncc1,-2,3,66*,2,0,1
Cn1c(=O)[nH]c(=O)c2c1nc(SCCN1CCCCC1)n2Cc1ccccc1,2,3,14,0,0,0
CC1CCN(S(=O)(=O)c2ccc(C(=O)N3CCN(c4ccccc4F)CC3)cc2)CC1,-7,1,60*,0,-2,-3
CCN(CC)C(=O)[C@H]1C[C@H](CC(=O)NCCC2=CCCCC2)C(=O)N2CCc3c([nH]c4ccc(Cl)cc34)[C@]12C,-2,.,.,3,-2,.
COC(=O)CCCC1=CC2=C(c3ccccc3)C(=O)C(C)(OC(=O)C3CCCC3)C(=O)C2=CN1CC1CC1 (centres undefined),6,7,31,-4,-2,-4
O=[N+]([O-])c1ccc(Sc2cccc3cccnc23)cc1,7,-1,4,-3,5,-2
CC1CCCN(c2c([N+](=O)[O-])cc(C(=O)O)cc2[N+](=O)[O-])C1 (centres undefined),-4,-2,-7,0,3,-2
Cc1cccc(-c2nnc(SCc3nc4ccccc4[nH]3)n2Cc2ccco2)c1,7,5,83*,7,-1,3
COc1ccc(S(=O)(=O)N2CCN(Cc3cccc([N+](=O)[O-])c3)CC2)cc1,20*,-1,.,13,1,2
Cc1ccc(-n2ncc3c(NNC(=O)c4ccco4)ncnc32)c(C)c1,-7,-5,-8,-1,5,-1
COc1cc(/C=C/C(=O)OCC(=O)Nc2ccc3c(c2)OCCO3)ccc1O,5,-3,-9,-5,-1,2
COc1ccc(/C(O)=C/c2nc3ccc(C(=O)NCCc4cccc(C)c4)cc3[nH]c2=O)cc1OC,-94,-4,-2,.,44*,67*
O=C(NNC(=S)NC(=O)c1ccco1)c1ccc(F)cc1,2,11,-29,8,2,-3
CCCC(C)C(=O)Nc1nc(C)c(-c2csc(Nc3cc(Cl)ccc3C)n2)s1 (centres undefined),-10,1,74*,6,9,3
c1csc(Cc2nn3c(-c4ccncc4)nnc3s2)c1,2,-1,72*,-1,0,-1
O=C(CN1C(=O)NC2(CCCCCCC2)C1=O)NC1CCCc2ccccc21 (centres undefined),8,2,173*,5,-2,0
COC(=O)c1sc(S(=O)(=O)NCCCN(C)C)c(C(=O)OC)c1C,6,3,80*,-9,2,2
Cc1ccccc1NCc1ccc(O)c2ncccc12,-10,4,71*,-3,1,-3
O=C(Nc1nnc(C2CC2)s1)c1cccnc1Oc1ccc(Cl)cc1,-7,-2,12,3,0,-1
O=C(c1cc(-c2cccc(Cl)c2)nc2ccccc12)N1CCCC1,4,5,62*,5,1,-3
Cc1ccc(NC(=O)CCNC(=O)c2ccc([N+](=O)[O-])cc2)cc1S(=O)(=O)N(C)C,39*,1,-14,0,2,4
Cc1ccc[n+](CC(=O)Nc2ccc([N+](=O)[O-])cc2)c1,-4,31*,-6,-1,3,0
